LANA-H2A inh: blocks KSHV LANA binding to histone H2A/H2B. inhibition, % (no concentration beside the values). Q9QR71. actives 0.6% (n = 320,000). AID 2629. cell-free LANA-H2A/H2B peptide, fluorescence polarization; in the data active = inhibition mostly above about 10%, no sharp cut-off; inactive = mostly below about 6.7%
Rtt109 HAT inh: inhibitors of Candida albicans Rtt109/Vps75 histone acetyltransferase. purified Rtt109/Vps75, ThioGlo CoA-SH fluorescence, 4 h. actives 0.16% (n = 330,000). inhibition, % at 34.9 µM;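 active = inhibition of at least 50% in every replicate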
ALR H2O2 inh: human ALR oxidase inhibition via reduced H2O2; purified ALR, DTT oxidation, H2O2 HRP-luminol luminescence; P55789; inhibition, % (test concentration not listed); actives 3.8% (n = 290,000);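 active = mean replicate inhibition above about 79%, with every replicate also reaching it, limit read from the data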
Target sequence (P55789 whole entry, looked up): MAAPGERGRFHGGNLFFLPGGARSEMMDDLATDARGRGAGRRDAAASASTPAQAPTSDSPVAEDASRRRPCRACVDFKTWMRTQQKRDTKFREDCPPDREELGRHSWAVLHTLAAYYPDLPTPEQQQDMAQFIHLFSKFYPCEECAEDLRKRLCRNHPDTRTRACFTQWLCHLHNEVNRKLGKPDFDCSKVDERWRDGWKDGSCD
PRMT1 inh: PRMT1 (human) inhibition, primary screen. inhibition, % at 2.79 µM. AID 652257. actives 1.3% (n = 370,000). recombinant PRMT1, activity-based probe fluorescence polarization. Q99873;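 active = inhibition above about 21% made by adding two undisclosed values, limit read from the data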
ABHD5 PLIN5 PPI: inhibitors of human ABHD5-perilipin-5 interaction. actives 0.78% (n = 360,000). inhibition, % at 4 µM. Split G. princeps luciferase complementation, luminescence, 4 h. Q00G26+Q8WTS1;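 active = inhibition above the mean inhibition across every tested compound plus 3 SD, cut at about 22% in these data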;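 note: 0% = DMSO only wells and the 100% control is not disclosed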
rCAG RNA binder: binds r(CAG) RNA repeats; inhibition, % at 3 µM; r(CAG) RNA repeat, TO-PRO-1 dye displacement fluorescence; actives 1.3% (n = 370,000); AID 651821;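 active = inhibition above the plate cutoff, the mean of all test compounds on that plate plus 3 SD, cut at about 35% in these data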;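 note: 0% = DMSO alone and 100% = 100 µM mitoxantrone as full dye displacement; higher means more dye released from RNA so lower well fluorescence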
* marks the source's active call; other numbers are inactive results; / = no result given; + = active, no number. Hits are enriched below; roughly 5.9% of the tested compounds scored in any of these assays.

SMILES	LANA-H2A inh	Rtt109 HAT inh	ALR H2O2 inh	PRMT1 inh	ABHD5 PLIN5 PPI	rCAG RNA binder
COC(=O)[C@]12C[C@H](CC(=O)N3CCCCC3)C(=O)N(Cc3ccc(Cl)cc3Cl)C1=C[C@H](C(C)(C)C)O[C@@H]2C	/	/	/	1.8	/	6.5
COc1ccc(NC2CCCN(C(=O)c3ccc(OC)o3)C2)cc1 (centres undefined)	2.0	-9.1	98.7*	-0.6	2.2	0.4
O=C(C1CCC(=O)N1Cc1ccccc1Cl)N1CCN(c2ccc(F)cc2)CC1 (centres undefined)	4.7	-1.5	97.4*	-5.2	-0.1	-0.1
CC(C)(C)N(Cc1ccccc1)C(=O)COC(=O)c1ccccc1SCC(=O)N1CCCC1	2.3	3.7	-4.0	-0.7	-2.2	-5.1
COc1ccc(Br)cc1CNc1ccc2[nH]c(=O)[nH]c2c1	-1.0	-0.3	98.8*	10.0	-7.2	0.1
COc1ccc(NC(=O)c2cc(F)cc(F)c2)cc1S(=O)(=O)N1CCCCC1	17.8*	-0.4	-0.5	0.0	0.7	2.8
Cc1cc(=O)oc2cc(OCC(=O)N/N=C/c3cc([N+](=O)[O-])ccc3O)ccc12	+	-1.0	-4.8	-1.9	5.7	6.1
CN(C)c1ccc(Nc2nc(-c3cccnc3)cs2)cc1	2.1	5.4	95.2*	7.0	-3.9	7.0
S=C(NCc1ccccc1)NCc1ccco1	1.9	9.0	0.4	9.2	4.1	4.9
COc1ccccc1OCC(=O)N1CCCC(Nc2cccc(F)c2)C1 (centres undefined)	5.0	-0.3	-2.8	1.1	1.9	-4.9
CON(C)C(=O)/C=C/c1ccc([B-](F)(F)F)cc1	/	3.9	/	0.1	0.4	0.9
O=C(Nc1ccc(N2CCOCC2)cc1)c1ccc2ncsc2c1	-1.4	7.0	26.0	22.1*	-8.3	7.2
Nc1ccc(C#Cc2ccc3c(=O)c4ccccc4oc3c2)cc1	-0.4	0.7	1.5	3.7	16.9	9.4
CCS(=O)(=O)N1CCN=C1SCc1cccc(F)c1	1.3	4.2	47.8	4.7	-3.7	-1.5
CC1CCCC(C)N1C(=O)COC(=O)C12CC3CC(CC(Cl)(C3)C1)C2 (centres undefined)	17.1*	-4.5	-4.2	-10.1	1.5	-4.7
COc1cc(-c2csc(C)n2)ccc1O	1.7	9.5	96.1*	-0.6	1.0	2.6
COC(=O)[C@]12C[C@H](CC(=O)NCC34CC5CC(CC(C5)C3)C4)C(=O)N(Cc3ccccc3)C1=C[C@H](C(C)(C)C)O[C@@H]2C	/	/	/	-0.5	/	8.1
C[C@@H]1CCCCO[C@H](CN(C)C(=O)Cc2ccccc2)[C@@H](C)CN([C@H](C)CO)C(=O)c2cc(NC(=O)Nc3ccccc3)ccc2O1	/	/	/	9.1	-7.1	16.0
COCC#Cc1ccc(CC[C@H]2O[C@H]3CC[C@@H](CO)O[C@H]3C[C@H]2n2cc(C(C)(C)O)nn2)cc1	/	/	/	6.6	/	5.4
C[C@@H]1O[C@@H](Oc2c(-c3cc(O)c(O)c(O)c3)oc3cc(O)cc(O)c3c2=O)[C@H](O)[C@H](O)[C@H]1O	8.0	6.2	99.5*	37.1*	1.3	7.0
NC(=O)c1cc2cc(Cl)ccc2oc1=Nc1cccc(C(F)(F)F)c1	0.2	2.2	90.8*	-1.5	7.8	-0.4
O=C(N/N=C/c1ccncc1)NC12CC3CC(CC(C3)C1)C2	2.7	-5.1	-12.8	-3.9	6.7	-4.8
Cc1ccc2nc(CN(C)C(=O)[C@H](CCc3ccccc3)NC(=O)[C@H]3O[C@@H](n4cnc5c(N)ncnc54)[C@H](O)[C@@H]3O)[nH]c2c1	/	/	/	-2.3	/	1.5
Cn1cccc1/C=C1\SC(=Nc2ccccc2)NC1=O	-0.2	2.6	2.2	-1.4	4.7	8.1
Cc1ccc(C(C)C)c(OCC(=O)Nc2ccc(N3CCN(S(C)(=O)=O)CC3)cc2)c1	50.0*	-12.5	-4.3	-1.9	-8.2	-1.1
SMILES	LANA-H2A inh	Rtt109 HAT inh	ALR H2O2 inh	PRMT1 inh	ABHD5 PLIN5 PPI	rCAG RNA binder
COc1ccc(Cn2cc(CN3CCOCC3)nn2)cc1	/	/	/	3.8	-1.6	1.1
Cc1ccc(NC(=O)CC2S/C(=N/N=C3/NC(=O)CS3)NC2=O)cc1 (centres undefined)	2.1	1.4	-36.9	4.8	2.8	5.5
C=CCNC(=S)N/N=C(\C)c1cccnc1	-1.8	10.8	82.8*	3.1	-5.2	-2.9
Cc1ccc(-c2nc(=S)c3c(n2Cc2ccco2)CCCC3)cc1	/	0.8	/	6.9	13.2	5.1
COC(=O)C1CN(Cc2cn(Cc3ccc(C)cc3)nn2)CCS(=O)(=O)N1Cc1ccccc1 (centres undefined)	/	/	/	-6.7	/	-1.2
Cc1cccc(-c2n[nH]c(=S)n2/N=C/c2ccc(C)o2)c1	0.2	9.7	10.8	21.7*	-8.0	11.9
